Test results: the supplement of paper PMC10849652
Targets with a hit are over-represented here; the source holds about 7,900 in all. About 0.6% of all pairs of compound and target were hits.

Experiments:
Test in all cases: log2 fold change, soluble protein after heating vs DMSO (PISA); higher = thermal stabilisation; K562 cells, 10 uM, 30 min; active = over 0.2 and 3.5 SD of the protein, either way, in both replicates (recomputed)
[1] = compound: C1=CC=C(C=C1)[C@H](COC2=CC3=C(C=C2)NC(=O)N3)NC(=O)C4=CC=CN(C4=O)CC5=CC(=C(C=C5)F)F
Method in brief: (§1)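 Quantification of soluble protein used TMTpro 16plex LC-MS/MS, with channel sums equalised. Samples were the supernatant after 21,000xg for 90 min of pooled aliquots from K562 cells (2×10^6 cells/mL) treated with 10 μM compound for 30 min, heated for 3 min over 48°C-58°C, and extracted in PBS with 0.5% NP-40 at 4°C. Values, from duplicates, describe thermal stability against control samples on a log2 fold-change scale.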

[2] = compound: CC1=C(SC2=C1C(=N[C@H](C3=NN=C(N32)C)CC(=O)N)C4=CC=C(C=C4)Cl)C
Method in brief: as §1

[3] = compound: CC1=C2C(=CC=C1)N=C(N(C2=O)C3=CC=CC=C3C)CN4C=NC5=C(N=CN=C54)N
Method in brief: as §1

[4] = compound: Cc1sc2c(c1C)C(c1ccc(Cl)cc1)=N[C@@H](CC(=O)OC(C)(C)C)c1nnc(C)n1-2
Method in brief: as §1

[5] = compound: c1ccc([C@@H]2C[C@H]2NC2CCNCC2)cc1
Method in brief: as §1

Chain of UniProt O00214 (O00214 whole entry, looked up): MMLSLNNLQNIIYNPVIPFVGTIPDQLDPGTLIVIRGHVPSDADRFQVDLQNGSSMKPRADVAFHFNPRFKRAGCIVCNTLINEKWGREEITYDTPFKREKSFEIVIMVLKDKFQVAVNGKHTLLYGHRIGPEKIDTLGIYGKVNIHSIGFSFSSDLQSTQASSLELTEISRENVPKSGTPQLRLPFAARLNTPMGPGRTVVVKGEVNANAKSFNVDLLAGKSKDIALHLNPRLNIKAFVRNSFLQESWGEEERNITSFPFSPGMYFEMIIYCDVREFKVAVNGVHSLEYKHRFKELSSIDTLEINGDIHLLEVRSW
Chain of UniProt Q4G0J3 (Q4G0J3 whole entry, looked up): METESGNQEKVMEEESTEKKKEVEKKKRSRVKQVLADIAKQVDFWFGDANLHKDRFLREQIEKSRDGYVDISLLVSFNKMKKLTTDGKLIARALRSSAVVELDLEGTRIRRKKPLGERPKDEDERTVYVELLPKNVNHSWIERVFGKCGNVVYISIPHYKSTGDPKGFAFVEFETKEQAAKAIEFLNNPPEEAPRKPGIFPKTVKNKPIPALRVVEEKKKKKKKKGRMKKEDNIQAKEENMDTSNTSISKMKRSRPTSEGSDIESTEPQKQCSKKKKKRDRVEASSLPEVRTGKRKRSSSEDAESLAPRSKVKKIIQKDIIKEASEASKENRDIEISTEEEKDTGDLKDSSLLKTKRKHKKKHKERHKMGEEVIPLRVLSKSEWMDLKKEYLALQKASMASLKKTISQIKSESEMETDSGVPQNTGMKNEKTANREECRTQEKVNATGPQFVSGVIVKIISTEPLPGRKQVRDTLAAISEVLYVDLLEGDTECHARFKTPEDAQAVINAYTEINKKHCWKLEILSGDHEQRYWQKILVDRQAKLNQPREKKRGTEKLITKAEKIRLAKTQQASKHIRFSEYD
Chain of UniProt P01116 (P01116 whole entry, looked up): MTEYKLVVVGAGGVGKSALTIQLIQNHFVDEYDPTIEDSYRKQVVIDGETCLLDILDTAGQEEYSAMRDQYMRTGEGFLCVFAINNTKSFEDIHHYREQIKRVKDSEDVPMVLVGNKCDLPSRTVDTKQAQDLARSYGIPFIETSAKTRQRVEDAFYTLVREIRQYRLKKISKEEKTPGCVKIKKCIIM
Chain of UniProt Q9UHB6 (Q9UHB6 whole entry, looked up): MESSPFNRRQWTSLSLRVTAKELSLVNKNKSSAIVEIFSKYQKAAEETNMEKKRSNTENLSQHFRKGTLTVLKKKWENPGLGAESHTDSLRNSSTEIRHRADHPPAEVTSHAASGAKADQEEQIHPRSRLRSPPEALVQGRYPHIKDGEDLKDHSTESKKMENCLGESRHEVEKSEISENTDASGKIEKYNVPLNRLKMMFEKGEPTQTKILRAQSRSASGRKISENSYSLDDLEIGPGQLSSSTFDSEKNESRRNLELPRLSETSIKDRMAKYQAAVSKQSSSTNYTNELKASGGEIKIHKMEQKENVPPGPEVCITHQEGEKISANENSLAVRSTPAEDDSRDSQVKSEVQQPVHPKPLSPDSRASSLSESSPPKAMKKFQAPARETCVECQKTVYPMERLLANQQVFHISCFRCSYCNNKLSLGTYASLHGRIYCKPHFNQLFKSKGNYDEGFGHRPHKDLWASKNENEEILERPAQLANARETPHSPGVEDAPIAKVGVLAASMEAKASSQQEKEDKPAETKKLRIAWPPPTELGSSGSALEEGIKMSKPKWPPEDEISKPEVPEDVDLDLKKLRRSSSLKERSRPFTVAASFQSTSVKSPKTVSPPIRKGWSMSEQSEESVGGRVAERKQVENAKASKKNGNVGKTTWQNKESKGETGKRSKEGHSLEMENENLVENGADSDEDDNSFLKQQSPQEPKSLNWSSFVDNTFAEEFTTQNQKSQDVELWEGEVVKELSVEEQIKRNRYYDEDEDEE
Chain of UniProt Q99661 (Q99661 whole entry, looked up): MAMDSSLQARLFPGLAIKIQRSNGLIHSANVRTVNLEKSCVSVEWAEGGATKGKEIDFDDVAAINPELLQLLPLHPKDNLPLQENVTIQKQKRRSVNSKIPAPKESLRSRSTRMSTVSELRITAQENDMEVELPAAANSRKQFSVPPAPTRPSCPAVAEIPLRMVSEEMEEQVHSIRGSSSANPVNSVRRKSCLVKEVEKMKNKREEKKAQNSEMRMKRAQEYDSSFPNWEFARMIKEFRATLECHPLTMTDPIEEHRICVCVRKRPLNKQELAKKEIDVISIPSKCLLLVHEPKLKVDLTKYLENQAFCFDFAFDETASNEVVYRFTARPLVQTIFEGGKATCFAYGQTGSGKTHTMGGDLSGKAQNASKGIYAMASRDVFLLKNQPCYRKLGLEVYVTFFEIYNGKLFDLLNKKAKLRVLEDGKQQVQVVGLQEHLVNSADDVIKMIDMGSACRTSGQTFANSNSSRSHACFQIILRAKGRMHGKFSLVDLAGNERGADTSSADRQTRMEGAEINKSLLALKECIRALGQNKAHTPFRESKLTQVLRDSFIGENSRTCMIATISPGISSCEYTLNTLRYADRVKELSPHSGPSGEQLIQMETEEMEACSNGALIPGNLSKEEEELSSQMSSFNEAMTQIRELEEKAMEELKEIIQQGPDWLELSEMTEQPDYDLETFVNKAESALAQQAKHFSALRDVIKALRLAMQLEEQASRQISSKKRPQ
Chain of UniProt O15066 (O15066 whole entry, looked up): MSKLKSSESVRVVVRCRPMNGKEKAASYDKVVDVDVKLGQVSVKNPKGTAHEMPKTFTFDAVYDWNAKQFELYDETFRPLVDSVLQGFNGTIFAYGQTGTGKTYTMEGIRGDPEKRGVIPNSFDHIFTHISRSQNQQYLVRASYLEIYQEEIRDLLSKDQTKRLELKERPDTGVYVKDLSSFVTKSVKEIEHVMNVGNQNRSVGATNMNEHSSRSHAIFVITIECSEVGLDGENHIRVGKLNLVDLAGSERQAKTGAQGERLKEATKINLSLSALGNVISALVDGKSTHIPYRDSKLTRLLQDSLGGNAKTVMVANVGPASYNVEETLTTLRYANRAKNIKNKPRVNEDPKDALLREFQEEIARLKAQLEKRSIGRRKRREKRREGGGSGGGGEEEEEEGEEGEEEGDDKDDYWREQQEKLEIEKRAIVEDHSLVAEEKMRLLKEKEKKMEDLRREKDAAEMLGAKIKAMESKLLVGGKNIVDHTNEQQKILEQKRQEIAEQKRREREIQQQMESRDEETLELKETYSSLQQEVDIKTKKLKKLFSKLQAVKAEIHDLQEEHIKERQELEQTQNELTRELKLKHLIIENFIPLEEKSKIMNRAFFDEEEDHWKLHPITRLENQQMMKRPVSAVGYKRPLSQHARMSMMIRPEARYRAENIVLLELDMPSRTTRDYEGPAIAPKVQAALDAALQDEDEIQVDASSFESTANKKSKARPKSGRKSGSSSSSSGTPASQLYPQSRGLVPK
Chain of UniProt O95372 (O95372 whole entry, looked up): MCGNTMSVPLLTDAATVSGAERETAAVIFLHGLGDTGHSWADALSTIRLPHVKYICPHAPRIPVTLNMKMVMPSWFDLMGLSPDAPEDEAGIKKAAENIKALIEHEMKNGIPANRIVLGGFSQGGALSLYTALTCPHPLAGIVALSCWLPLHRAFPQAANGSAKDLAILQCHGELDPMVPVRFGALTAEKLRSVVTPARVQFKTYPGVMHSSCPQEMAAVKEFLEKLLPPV
Chain of UniProt A8MWY0 (A8MWY0 whole entry, looked up): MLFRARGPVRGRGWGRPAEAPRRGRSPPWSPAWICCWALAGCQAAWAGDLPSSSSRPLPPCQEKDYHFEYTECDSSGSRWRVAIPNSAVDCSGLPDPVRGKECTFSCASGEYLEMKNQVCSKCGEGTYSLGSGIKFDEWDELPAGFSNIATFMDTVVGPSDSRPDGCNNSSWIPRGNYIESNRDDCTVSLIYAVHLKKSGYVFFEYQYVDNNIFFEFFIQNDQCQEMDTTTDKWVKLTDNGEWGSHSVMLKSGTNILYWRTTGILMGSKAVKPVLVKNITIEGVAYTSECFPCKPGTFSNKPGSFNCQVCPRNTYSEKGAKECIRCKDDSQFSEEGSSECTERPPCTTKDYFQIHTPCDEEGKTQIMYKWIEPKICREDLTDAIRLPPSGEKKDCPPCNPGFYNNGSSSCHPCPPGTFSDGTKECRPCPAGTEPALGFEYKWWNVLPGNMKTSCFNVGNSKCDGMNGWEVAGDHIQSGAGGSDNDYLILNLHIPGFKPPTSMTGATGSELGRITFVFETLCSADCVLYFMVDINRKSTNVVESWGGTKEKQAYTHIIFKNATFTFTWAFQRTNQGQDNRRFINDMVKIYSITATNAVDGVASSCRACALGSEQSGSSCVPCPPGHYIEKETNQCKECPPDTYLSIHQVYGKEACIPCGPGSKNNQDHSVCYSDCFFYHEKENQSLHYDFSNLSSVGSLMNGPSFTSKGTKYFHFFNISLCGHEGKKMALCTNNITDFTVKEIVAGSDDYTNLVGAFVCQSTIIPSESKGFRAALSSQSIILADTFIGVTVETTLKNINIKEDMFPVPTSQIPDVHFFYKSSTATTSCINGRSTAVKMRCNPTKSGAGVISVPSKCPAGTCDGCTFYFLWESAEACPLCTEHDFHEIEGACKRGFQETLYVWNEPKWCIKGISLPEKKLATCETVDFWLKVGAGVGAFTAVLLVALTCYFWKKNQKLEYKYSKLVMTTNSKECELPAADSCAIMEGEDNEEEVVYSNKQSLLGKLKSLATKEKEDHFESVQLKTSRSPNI
Chain of UniProt Q16539 (Q16539 whole entry, looked up): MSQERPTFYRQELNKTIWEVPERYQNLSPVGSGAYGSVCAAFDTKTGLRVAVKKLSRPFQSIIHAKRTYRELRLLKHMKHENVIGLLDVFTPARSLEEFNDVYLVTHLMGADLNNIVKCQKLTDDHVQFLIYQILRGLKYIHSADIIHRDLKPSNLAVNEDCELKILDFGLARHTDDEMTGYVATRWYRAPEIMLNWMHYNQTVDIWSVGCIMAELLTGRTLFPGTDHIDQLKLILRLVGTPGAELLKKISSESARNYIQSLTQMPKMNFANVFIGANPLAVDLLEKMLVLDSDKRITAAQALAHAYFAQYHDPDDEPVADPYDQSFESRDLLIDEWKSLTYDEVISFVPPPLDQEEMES

Target | log2 fold change [1] | log2 fold change [2] | log2 fold change [3] | log2 fold change [4] | log2 fold change [5]
INTS7 (UniProt Q9NVH2) | -0.005 (inactive) | 0.086 (inactive) | 0.001 (inactive) | -0.085 (inactive) | -0.054 (inactive)
MAPK14 isoform 2 (UniProt Q16539) | -0.067 (inactive) | 0.139 (inactive) | 0.077 (inactive) | -0.011 (inactive) | -0.043 (inactive)
IWS1 (UniProt Q96ST2) | -0.01 (inactive) | 0.08 (inactive) | 0.037 (inactive) | 0.045 (inactive) | -0.035 (inactive)
MAP3K20 (UniProt Q9NYL2) | 0.02 (inactive) | -0.037 (inactive) | 0.017 (inactive) | 0.005 (inactive) | 0.022 (inactive)
MAP4 (UniProt E7EVA0) | -0.009 (inactive) | -0.15 (inactive) | -0.095 (inactive) | 0.096 (inactive) | 0.005 (inactive)
KIAA1324L (UniProt A8MWY0) | 0.041 (inactive) | 0.044 (inactive) | 0 (inactive) | -0.001 (inactive) | 0.035 (inactive)
KIF3B (UniProt O15066) | -0.068 (inactive) | -0.014 (inactive) | 0.028 (inactive) | 0.09 (inactive) | -0.054 (inactive)
KIF2C (UniProt Q99661) | -0.062 (inactive) | -0.021 (inactive) | 0.094 (inactive) | 0.002 (inactive) | -0.029 (inactive)
MAP1LC3B2 (UniProt A6NCE7) | 0.015 (inactive) | 0.113 (inactive) | 0.021 (inactive) | -0.015 (inactive) | -0.073 (inactive)
JAK3 (UniProt P52333) | -0.011 (inactive) | 0.075 (inactive) | -0.027 (inactive) | 0.009 (inactive) | 0.032 (inactive)
LGALS8 isoform 2 (UniProt O00214) | -0.032 (inactive) | 0.011 (inactive) | -0.166 (inactive) | -0.022 (inactive) | -0.12 (inactive)
LMBRD1 (UniProt Q9NUN5) | 0.013 (inactive) | 0.099 (inactive) | 0.143 (inactive) | -0.178 (inactive) | 0.039 (inactive)
KCTD10 (UniProt Q9H3F6) | -0.014 (inactive) | -0.009 (inactive) | 0.007 (inactive) | -0.01 (inactive) | 0.03 (inactive)
MAP4K4 isoform 3 (UniProt O95819) | 0.009 (inactive) | 0.032 (inactive) | 0.044 (inactive) | 0.04 (inactive) | 0.264 (active)
MAGEC2 (UniProt Q9UBF1) | 0.043 (inactive) | -0.069 (inactive) | 0.005 (inactive) | 0.009 (inactive) | 0.054 (inactive)
LYPLA2 (UniProt O95372) | 0.033 (inactive) | 0.056 (inactive) | -0.023 (inactive) | -0.161 (inactive) | -0.08 (inactive)
LARP7 isoform 3 (UniProt Q4G0J3) | 0.018 (inactive) | -0.032 (inactive) | 0.045 (inactive) | -0.048 (inactive) | 0.027 (inactive)
LIMA1 isoform 4 (UniProt Q9UHB6) | 0.002 (inactive) | 0.014 (inactive) | -0.002 (inactive) | -0.028 (inactive) | 0.034 (inactive)
KRAS isoform 2 (UniProt P01116) | -0.002 (inactive) | -0.065 (inactive) | 0.096 (inactive) | 0.005 (inactive) | 0.053 (inactive)
MFF (UniProt Q9GZY8) | -0.013 (inactive) | 0.041 (inactive) | 0.064 (inactive) | -0.017 (inactive) | -0.001 (inactive)
IRAK4 (UniProt Q9NWZ3) | -0.077 (inactive) | -0.006 (inactive) | 0.009 (inactive) | -0.012 (inactive) | -0.056 (inactive)
ILKAP (UniProt Q9H0C8) | -0.071 (inactive) | 0.076 (inactive) | 0.135 (inactive) | -0.045 (inactive) | -0.046 (inactive)
KIF13A (UniProt Q9H1H9) | 0.022 (inactive) | 0.039 (inactive) | 0.054 (inactive) | -0.059 (inactive) | -0.027 (inactive)
KEAP1 (UniProt Q14145) | 0.015 (inactive) | -0.001 (inactive) | 0.007 (inactive) | 0.021 (inactive) | 0.001 (inactive)
